Test results taken from PubChem BioAssay AID449762 (Southern Research Specialized Biocontainment Screening …, 2010).
In all, about 330,000 compounds went through this assay and about 1,900 (0.58%) were called active. Not shown: some 4% with an inconclusive outcome. A selection follows. Potency and affinity values are given separately. Values without a mark were called inactive. Rule as the data show it: inconclusive = inhibition above about 70% without an active follow-up result; inactive = below that.

Assay: M. tuberculosis growth inhibition, HTS (AID 449762);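 also: bacterial growth assessed after seven days of incubation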
Conditions: M. tuberculosis H37Rv growth inhibition, 7H9 media; at 25 µM; active compounds read high

With `CC1Cc2ccccc2N1C(=O)CN1CCC(C(N)=O)CC1` (stereo not given) as the compound, how does the inhibition read?
Its inhibition is 0.29%.

For `O=C(NCc1ccccc1)c1ccc2c(=O)[nH]c3c(C(=O)NCC4CCCO4)sc(=S)n3c2c1` (stereo not given), which inhibition is on record?
Its inhibition is 9.46%.

With `Cc1ccc(CNC(=O)c2ccc3c(=O)[nH]c4c(C(=O)NCC5CCCO5)sc(=S)n4c3c2)cc1` (stereo not given) as the compound, how does the inhibition read?
The inhibition was 6.08%.

Which inhibition does the source give for `COC(=O)c1ccc(NC(=S)N2CCN(Cc3ccccc3Cl)CC2)cc1` here?
Its inhibition is 3.97%.

Which inhibition does the source give for `COc1ccc(OC)c(NC(=O)CSc2nc(N3CCOCC3)nc(N3CCOCC3)n2)c1` here?
Its inhibition is -13%.

For `COc1ccc(Nc2ncc3c(n2)CC(c2ccc(C)cc2)CC3=O)cc1` (stereo not given), which inhibition is on record?
Its inhibition is 11%.

For `COc1ccc(Nc2ncc3c(n2)CC(c2ccc(OC)cc2)CC3=O)cc1` (stereo not given), which inhibition is on record?
Its inhibition is 5.93%.

For `CC(=O)c1c(COC(=O)c2cccc(C)c2)nc2ccccc2[n+]1[O-]`, which inhibition is on record?
Its inhibition is -1.11%.

With `CC(=O)c1c(N2CCCCC2)nc(=S)n(-c2ccccc2)c1C` as the compound, how does the inhibition read?
The inhibition was -9.27%.

For `CN1CCC(N(C)C(=O)c2ccc(Cl)c(S(=O)(=O)Nc3cc(Cl)ccc3Cl)c2)CC1`, which inhibition is on record?
Its inhibition is -3.22%.

For `O=C(CCCN1C(=O)c2cccnc2C1=O)N1CC(=O)N(CCc2ccccc2)C(=O)C1`, which inhibition is on record?
The inhibition was 2.7%.

With `CC1CCN(CCNC(=O)C2CCN(S(=O)(=O)c3cccc4nsnc34)CC2)CC1` as the compound, how does the inhibition read?
Its inhibition is -5.73%.

Which inhibition does the source give for `CO/N=C(\Cn1ncc(N2CCOCC2)c(Br)c1=O)c1ccc(Cl)cc1` here?
The inhibition was -12.1%.

With `O=C(Cn1ncc(N2CCCC2)c(Cl)c1=O)c1ccc(Cl)cc1` as the compound, how does the inhibition read?
The inhibition was -5.18%.

For `O=C(NCCC(=O)N1CCC2(CC1)NCCc1[nH]cnc12)c1cccc(C(F)(F)F)c1`, which inhibition is on record?
The inhibition was -1.8%.

With `CS(=O)(=O)Nc1ccc(C2=NN(C(=O)c3ccco3)C(c3ccccc3)C2)cc1` (stereo not given) as the compound, how does the inhibition read?
The inhibition was 2.8%.

Which inhibition does the source give for `C=CCSC1=N/C(=C/c2ccsc2)C(=O)N1c1ccccc1` here?
Its inhibition is -5.05%.

With `Cc1cc(C)n(-c2ccc(C(=O)Nc3ccc4c(c3)OCO4)cc2)n1` as the compound, how does the inhibition read?
Its inhibition is 12.7%.

Which inhibition does the source give for `Cc1cc(C)n(-c2ccc(C(=O)NCc3ccc4c(c3)OCO4)cc2)n1` here?
The inhibition was 8.5%.

For `COc1ccc(CCNC(=O)CCc2nc3sc4c(c3c(=O)[nH]2)CCCC4)cc1`, which inhibition is on record?
The inhibition was -1.73%.

Which inhibition does the source give for `CCCCC(CC)CO` (stereo not given) here?
Its inhibition is -4.02%.

For `CCCCC(CC)COC(=O)CCCCC(=O)OCC(CC)CCCC` (stereo not given), which inhibition is on record?
Its inhibition is 12.3%.

With `Cc1csc(NC(=O)c2cccs2)n1` as the compound, how does the inhibition read?
The inhibition was -0.19%.

Which inhibition does the source give for `Nc1cc(N2CCCCCC2)c2nonc2c1[N+](=O)[O-]` here?
Its inhibition is -8.43%.

For `Nc1ccc2nonc2c1[N+](=O)[O-]`, which inhibition is on record?
Its inhibition is -0.05%.

For `COc1cccc2sc(N(CCN(C)C)C(=O)/C=C/c3cccs3)nc12`, which inhibition is on record?
The inhibition was 8.94%.

With `Cc1cccc2sc(N(CCN(C)C)C(=O)/C=C/c3cccs3)nc12` as the compound, how does the inhibition read?
The inhibition was 51.5%.

With `CN(CC(=O)Nc1ccc(S(=O)(=O)N2CCCC2)cc1)Cc1ccc(Cl)cc1Cl` as the compound, how does the inhibition read?
The inhibition was -3.94%.

Which inhibition does the source give for `O=C(CCC(=O)N(CC(=O)NC1CCCC1)Cc1ccc(F)cc1)Nc1nccs1` here?
Its inhibition is 7.88%.

For `O=C(NC1CC1)c1cccc(S(=O)(=O)Nc2ccccc2F)c1`, which inhibition is on record?
The inhibition was -4.2%.

With `CCN(CC)c1ccc(/C=N/Nc2nc3ccccc3[nH]2)c(O)c1` as the compound, how does the inhibition read?
The inhibition was 19.6%.

Which inhibition does the source give for `CCN(CC)c1ccc2cc(-c3nc4ccccc4[nH]3)c(=O)oc2c1` here?
The inhibition was 4.76%.

For `O=c1c2oc3ccccc3c2[nH]c(=S)n1-c1ccc(F)cc1`, which inhibition is on record?
The inhibition was 0.38%.

With `Cc1ccc(C2Oc3ccccc3C3=C2C(c2cccs2)n2ncnc2N3)cc1` (stereo not given) as the compound, how does the inhibition read?
Its inhibition is 55.2%.

With `Fc1ccc(C2C3=C(Nc4ncnn42)c2ccccc2OC3c2ccncc2)cc1` (stereo not given) as the compound, how does the inhibition read?
The inhibition was -5.07%.

Which inhibition does the source give for `C/C=C\C=C\C(=O)N1CC2(CC(c3cccc(NC(=O)COc4ccc(Cl)cc4)c3)=NO2)C[C@H]1C(N)=O` (stereo not given in full) here?
Its inhibition is 23.8%.

For `COc1c(C)cc(C(=O)C2CCCN(Cc3ccc(Oc4ncccn4)cc3)C2)cc1C` (stereo not given), which inhibition is on record?
The inhibition was 7.33%.

For `COc1cccc(C(=O)C2CCCN(Cc3ccccn3)C2)c1` (stereo not given), which inhibition is on record?
Its inhibition is 33.9%.

For `COc1ccc(N2CCN(CCNC(=O)c3ccc(NC(=O)C4CCCO4)cc3)CC2)cc1` (stereo not given), which inhibition is on record?
Its inhibition is -2.8%.

With `O=C1N=C(N2CCCC2)S/C1=C\c1cn[nH]c1-c1ccccc1` as the compound, how does the inhibition read?
The inhibition was -6.16%.

For `CC1CCN(C2=NC(=O)/C(=C/c3cn[nH]c3-c3ccccc3)S2)CC1`, which inhibition is on record?
The inhibition was 12.8%.

For `CCOC(=O)c1[nH]c2c(c1-c1ccccc1)C(=O)CC(c1ccccc1)C2` (stereo not given), which inhibition is on record?
The inhibition was 3.2%.

With `Nc1nc2ccccc2n1CCN1CCCC1` as the compound, how does the inhibition read?
The inhibition was -1.87%.

With `CC(C)(C)c1ccc(C(=O)O)c(C(=O)c2ccccc2)c1` as the compound, how does the inhibition read?
The inhibition was -4.75%.

With `Brc1cnc2nc(SC/C=C/c3ccccc3)[nH]c2c1` as the compound, how does the inhibition read?
The inhibition was -5.71%.

Which inhibition does the source give for `COc1ccccc1C(=O)NCC1CCN(c2ccc(S(=O)(=O)N3CCOCC3)cc2)CC1` here?
The inhibition was 2.24%.

For `COc1cccc(C(=O)NCC2CCN(c3ccc(S(=O)(=O)N4CCOCC4)cc3)CC2)c1`, which inhibition is on record?
Its inhibition is -13.8%.

Which inhibition does the source give for `CC(=O)NS(=O)(=O)c1ccc(NS(=O)(=O)c2ccccc2[N+](=O)[O-])cc1` here?
Its inhibition is 3.53%.

Which inhibition does the source give for `CCCCNC(=O)CN(c1cc(C(F)(F)F)ccc1Cl)S(C)(=O)=O` here?
Its inhibition is -6.63%.

With `CCN(CC)CCCC(C)NC(=O)c1ccc(C(F)(F)F)cc1` (stereo not given) as the compound, how does the inhibition read?
Its inhibition is -7.51%.

Which inhibition does the source give for `O=C(CCN1CCCC1)Nc1ccccc1` here?
Its inhibition is 22.9%.

Which inhibition does the source give for `Cc1ccc(C)c(N2CCN(C(=S)Nc3ccc4nc(N5CCOCC5)cc(C)c4c3)CC2)c1` here?
Its inhibition is -4.9%.

Which inhibition does the source give for `Cc1cc(N2CCN(C)CC2)nc2ccc(NC(=S)N3CCCCCC3)cc12` here?
The inhibition was 3.75%.

With `CCN(CCCNC(=O)CNC(=O)c1nn(-c2ccc(OC)cc2)c(=O)c2ccccc12)c1cccc(C)c1` as the compound, how does the inhibition read?
The inhibition was 8.46%.

With `Cc1cc2c(cc1C)CSC(c1ccccc1O)SC2` as the compound, how does the inhibition read?
Its inhibition is 13.6%.

With `Cc1cc2c(cc1C)CSC(c1ccc3ccccc3c1O)SC2` as the compound, how does the inhibition read?
The inhibition was -4.57%.

With `CCOc1ccc2oc(=O)cc(CN3CCN(C(=O)c4ccco4)CC3)c2c1` as the compound, how does the inhibition read?
The inhibition was 4.6%.

With `Cn1c(N)c(C(=O)COC(=O)c2ccc(Br)o2)c(=O)n(C)c1=O` as the compound, how does the inhibition read?
The inhibition was 1.58%.

With `CN1/C(=C\C(=O)COC(=O)c2ccc(O)cc2)C(C)(C)c2ccccc21` as the compound, how does the inhibition read?
Its inhibition is -3.13%.

Which inhibition does the source give for `CN1/C(=C\C(=O)C[n+]2cccc(C(N)=O)c2)C(C)(C)c2ccccc21` here?
The inhibition was 0.09%.

With `CN1/C(=C\C(=O)COC(=O)c2ccco2)C(C)(C)c2ccccc21` as the compound, how does the inhibition read?
The inhibition was 0.58%.

For `Cn1c(N)c(C(=O)COC(=O)c2ccco2)c(=O)n(C)c1=O`, which inhibition is on record?
The inhibition was 1.11%.

With `Cc1ccc[n+](CC(=O)/C=C2\N(C)c3ccccc3C2(C)C)c1` as the compound, how does the inhibition read?
The inhibition was -2.49%.

With `COc1ccc(Cl)cc1NC(=O)CSc1nnc(-c2ccco2)o1` as the compound, how does the inhibition read?
Its inhibition is -2.66%.

For `O=C(OCC(=O)N1CCCCC1)c1c[nH]c(=O)[nH]c1=O`, which inhibition is on record?
Its inhibition is -1.77%.

Which inhibition does the source give for `COc1ccccc1C(=O)NC(CCSC)C(=O)NNC(=O)c1ccccc1O` (stereo not given) here?
Its inhibition is -6.8%.

Which inhibition does the source give for `CC(C)(C)C(=O)O/N=C(\N)c1ccc(Oc2cc(Cl)cc(Cl)c2)c([N+](=O)[O-])c1` here?
Its inhibition is 0.8%.

For `CCCCN1CC(O)=C(c2nc3ccccc3[nH]2)C1=N`, which inhibition is on record?
The inhibition was -10.6%.

For `COc1ccc(NC(=O)N(C)C[C@H]2Oc3ccc(NC(=O)Cc4ccccc4)cc3C(=O)N([C@H](C)CO)C[C@@H]2C)cc1`, which inhibition is on record?
Its inhibition is -4.97%.

For `COc1ccc(C(=O)NCC(c2ccc3c(c2)OCO3)N2CCN(c3ccc(OC)cc3)CC2)cc1` (stereo not given), which inhibition is on record?
The inhibition was 7.52%.

For `O=C(COc1ncnc2cc([N+](=O)[O-])ccc12)NC1CCCCC1`, which inhibition is on record?
The inhibition was -3.77%.

Which inhibition does the source give for `CCOC(=O)c1ccc(NC(=O)CSc2nc(C)nc3c2c(=O)n(C)c(=O)n3C)cc1` here?
Its inhibition is -9.19%.

For `CCCC/C(=N/O)c1c(C)[nH]c2ccccc12`, which inhibition is on record?
The inhibition was -0.42%.

Which inhibition does the source give for `CCc1sc2nc(SCC(=O)Nc3cc(C)on3)n(-c3cccc(OC)c3)c(=O)c2c1C` here?
Its inhibition is -0.05%.

For `COc1ccc2c(c1)CCc1c(C(=O)Nc3c(C)nn(Cc4ccccc4)c3C)noc1-2`, which inhibition is on record?
The inhibition was 0.29%.

With `Cc1c(NC(=O)c2noc3c2CCc2ccccc2-3)c(=O)n(-c2ccccc2)n1C` as the compound, how does the inhibition read?
Its inhibition is 43%.

For `CC(C)(C)c1nnc(NC(=O)CCS(=O)(=O)Cc2ccccc2)s1`, which inhibition is on record?
The inhibition was -8.95%.

With `O=C(Cc1ccc(Br)cc1)NC1CCSC1=O` (stereo not given) as the compound, how does the inhibition read?
Its inhibition is -3.33%.

For `O=C(c1cccs1)N1CCN(c2cccc(Cl)c2)CC1`, which inhibition is on record?
The inhibition was 0.26%.

For `O=C(Cn1ccsc1=NC(=O)C(F)(F)F)c1ccccc1`, which inhibition is on record?
The inhibition was -3.48%.

For `CC(=O)NC12CC3CC(C1)CC(C(=O)Nc1nc4ccc(S(C)(=O)=O)cc4s1)(C3)C2`, which inhibition is on record?
Its inhibition is -8.67%.

Which inhibition does the source give for `CC(=O)NC12CC3CC(C1)CC(C(=O)Nc1nccs1)(C3)C2` here?
Its inhibition is -0.32%.

Which inhibition does the source give for `Cc1ccc2c(c1)c(C1=NC(=S)NC1=O)c(O)n2C` here?
Its inhibition is -2.95%.

For `Cn1c(O)c(C2=c3ccccc3=NC2=O)[nH]c1=S`, which inhibition is on record?
The inhibition was 37%.

For `C/C(=N\NC(=O)c1ccc(Cn2cc([N+](=O)[O-])cn2)o1)c1cccc(NC(=O)c2cccnc2)c1`, which inhibition is on record?
The inhibition was -0.38%.

Which inhibition does the source give for `Clc1cccc(C2Nc3cccc4cccc(c34)N2)c1` here?
Its inhibition is 11.6%.

With `O=C(c1ccccc1)c1ccc(OCCCCN2CCCCC2)cc1` as the compound, how does the inhibition read?
The inhibition was 3.79%.

For `O=C(c1ccccc1)c1ccc(OCCCN2CCCC2)cc1`, which inhibition is on record?
Its inhibition is -9.38%.

For `Cc1nc(Nc2c(Cl)cccc2Cl)sc1C(=O)Nc1ccccc1`, which inhibition is on record?
The inhibition was 12%.

Which inhibition does the source give for `Cc1nc(Nc2ccccc2)sc1C(=O)Nc1ccccc1` here?
Its inhibition is 7.98%.
